In PubChem BioAssay (NCI):
About 79,000 compounds went through this panel and 15% of them were active in at least one assay; those are over-represented in the sample as a whole. Values without a mark were called inactive. Calls of active or inactive are those of the source. No stated cut-off is given here; in the data, active means growth inhibition above about 70%; inactive means the rest.

How the values were obtained:
[1] = NCI Yeast Anticancer Drug Screen. Data for the wt1 strain (AID 149);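 further: 0% = growth of vehicle-treated wt1 cultures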; conditions: S. cerevisiae wt1 strain (SPY 50644) growth inhibition, active compounds read high
Outline: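 Yeast wt1 strain exposed to compounds; growth inhibition measured relative to vehicle-treated controls.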

[2] = NCI Yeast Anticancer Drug Screen. Data for the rad50EPP+ strain (AID 151);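 further: 0% = growth of vehicle-treated control cultures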; conditions: S. cerevisiae rad50 mutant strain, active compounds read high
Outline: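 In this screen, rad50EPP+ yeast were exposed to compounds. Growth inhibition was scored against vehicle-treated controls.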

[3] = NCI Yeast Anticancer Drug Screen. Data for the rad50 strain (AID 155);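 further: 0% = growth of vehicle-only cultures of the same strain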; conditions: S. cerevisiae rad50 strain growth inhibition, active compounds read high
Outline: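 Yeast carrying a defined DNA repair defect were exposed to test compounds, and growth was compared with vehicle-treated controls to give percent inhibition.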

[4] = NCI Yeast Anticancer Drug Screen. Data for the mec2-1 strain (AID 157); conditions: S. cerevisiae mec2-1 strain, active compounds read high
Outline: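 Vehicle-treated cultures served as reference for growth inhibition of compound-exposed mec2-1 yeast.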

[5] = NCI Yeast Anticancer Drug Screen. Data for the rad14 strain (AID 159);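 further: 0% = growth of vehicle-treated control cultures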; conditions: S. cerevisiae rad14 strain growth inhibition, active compounds read high
Outline: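 Yeast cells carrying a defined DNA-repair defect were exposed to compounds, and growth inhibition was calculated relative to vehicle-treated control cultures.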

[6] = NCI Yeast Anticancer Drug Screen. Data for the sgs1 mgt1 strain (AID 161);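 further: 0% = growth of cultures given vehicle only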; conditions: S. cerevisiae sgs1 mgt1 strain, active compounds read high
Outline: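 Inhibition of yeast growth, normalised to vehicle-treated controls, is reported for a strain bearing genetic alterations in DNA damage repair.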

[7] = NCI Yeast Anticancer Drug Screen. Data for the CLN2oe strain (AID 163);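 further: 0% = growth of vehicle-only control cultures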; conditions: S. cerevisiae CLN2oe strain, active compounds read high
Outline: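 Inhibition relative to vehicle-treated yeast is reported. Cells: strain with genetic alteration in cell-cycle control, grown with compound.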

[8] = NCI Yeast Anticancer Drug Screen. Data for the cln2 rad14 strain (AID 165);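 further: 0% = growth equal to vehicle treated cultures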; conditions: S. cerevisiae cln2 rad14 strain, active compounds read high
Outline: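 Each compound was tested on cln2 rad14 yeast. Inhibition of growth was calculated against vehicle-exposed controls.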

[9] = NCI Yeast Anticancer Drug Screen. Data for the bub3 strain (AID 167); conditions: S. cerevisiae bub3 mutant strain, active compounds read high
Outline: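 Compounds were applied to a genetically altered yeast strain carrying a cell-cycle control defect. Growth inhibition was scored against vehicle-treated controls.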

[10] = NCI Yeast Anticancer Drug Screen. Data for the wt2 strain (AID 169);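 further: 0% = growth of vehicle-treated yeast cultures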; conditions: S. cerevisiae wt2 strain growth inhibition, active compounds read high
Outline: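 Inhibition of yeast growth was determined after compound treatment, normalised to controls receiving only vehicle.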

[11] = NCI Yeast Anticancer Drug Screen. Data for the mlh1 strain (AID 171);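 further: 0% = growth of vehicle-treated control cultures of the same strain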; conditions: S. cerevisiae mlh1 strain growth inhibition, active compounds read high
Outline: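 Vehicle-normalised growth inhibition of a repair- or checkpoint-altered yeast strain following compound treatment.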

[12] = NCI Yeast Anticancer Drug Screen. Data for the sgs1 strain (AID 173);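 further: 0% = growth of vehicle-only control cultures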; conditions: S. cerevisiae sgs1 mutant, active compounds read high
Outline: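 Screen format: yeast with repair or checkpoint alterations, compound exposure, growth read relative to vehicle.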

[13] = NCI Yeast Anticancer Drug Screen. Data for the mlh1 rad18 strain (AID 175); conditions: S. cerevisiae mlh1 rad18 strain growth inhibition, active compounds read high
Outline: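 Vehicle-treated cultures served as the reference for growth inhibition in a yeast strain carrying DNA damage repair alterations exposed to each compound.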

[14] = NCI Yeast Anticancer Drug Screen. Data for the rad18 strain (AID 177); conditions: S. cerevisiae rad18 mutant growth inhibition, active compounds read high
Outline: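 Test articles were incubated with altered yeast defective in DNA damage repair. Results are given as inhibition of growth versus vehicle.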

[15] = at 5.0 µM (retest, dose inferred, filed as 0.5)
[16] = at 50.0 µM (retest, dose inferred, filed as 5.0)

CN(NC(=O)/C(=C/C=C/c1ccccc1)NC(=O)c1ccccc1)C1=C(Cl)C(=O)[N+](c2ccccc2)=CC1
growth inhibition ([1]; at 1.2 µM): 0%
growth inhibition ([1]; at 3.7 µM): 2%
growth inhibition ([1]; at 11.0 µM): 15%
growth inhibition ([1]; at 33.0 µM): 38%
growth inhibition ([1]; at 100.0 µM): 40%
growth inhibition ([2]; at 1.2 µM): 1%
growth inhibition ([2]; at 3.7 µM): 7%
growth inhibition ([2]; at 11.0 µM): 37%
growth inhibition ([2]; at 33.0 µM): 69%
growth inhibition ([2]; at 100.0 µM): 79% (active)
growth inhibition ([3]; at 1.2 µM): -4%
growth inhibition ([3]; at 3.7 µM): -1%
growth inhibition [3, 15]: -3%
growth inhibition ([3]; at 11.0 µM): 34%
growth inhibition ([3]; at 33.0 µM): 63%
growth inhibition [3, 16]: 30%
growth inhibition ([3]; at 50.0 µM): 58.1%
growth inhibition ([3]; at 100.0 µM): 67%
growth inhibition ([4]; at 1.2 µM): 0%
growth inhibition ([4]; at 3.7 µM): 6%
growth inhibition [4, 15]: -12%
growth inhibition ([4]; at 11.0 µM): 16%
growth inhibition ([4]; at 33.0 µM): 37%
growth inhibition [4, 16]: 2%
growth inhibition ([4]; at 50.0 µM): 35.2%
growth inhibition ([4]; at 100.0 µM): 49%
growth inhibition ([5]; at 1.2 µM): -1%
growth inhibition ([5]; at 3.7 µM): -4%
growth inhibition ([5]; at 11.0 µM): 2%
growth inhibition ([5]; at 33.0 µM): 13%
growth inhibition ([5]; at 100.0 µM): 29%
growth inhibition [6, 15]: -6%
growth inhibition [6, 16]: 8%
growth inhibition ([6]; at 50.0 µM): 79.8% (active)
growth inhibition ([7]; at 1.2 µM): -1%
growth inhibition ([7]; at 3.7 µM): 5%
growth inhibition ([7]; at 11.0 µM): 19%
growth inhibition ([7]; at 33.0 µM): 40%
growth inhibition ([7]; at 100.0 µM): 44%
growth inhibition [8, 15]: 30%
growth inhibition [8, 16]: 35%
growth inhibition ([8]; at 50.0 µM): 15.8%
growth inhibition ([9]; at 1.2 µM): 1%
growth inhibition ([9]; at 3.7 µM): 11%
growth inhibition [9, 15]: -5%
growth inhibition ([9]; at 11.0 µM): 33%
growth inhibition ([9]; at 33.0 µM): 53%
growth inhibition [9, 16]: 72% (active)
growth inhibition ([9]; at 50.0 µM): 70.4% (active)
growth inhibition ([9]; at 100.0 µM): 49%
growth inhibition ([10]; at 1.2 µM): -3%
growth inhibition ([10]; at 3.7 µM): 0%
growth inhibition ([10]; at 11.0 µM): 19%
growth inhibition ([10]; at 33.0 µM): 42%
growth inhibition ([10]; at 100.0 µM): 43%
growth inhibition ([11]; at 1.2 µM): 2%
growth inhibition ([11]; at 3.7 µM): 8%
growth inhibition ([11]; at 11.0 µM): 37%
growth inhibition ([11]; at 33.0 µM): 61%
growth inhibition ([11]; at 100.0 µM): 63%
growth inhibition ([12]; at 1.2 µM): 1%
growth inhibition ([12]; at 3.7 µM): 5%
growth inhibition ([12]; at 11.0 µM): 27%
growth inhibition ([12]; at 33.0 µM): 70% (active)
growth inhibition ([12]; at 100.0 µM): 69%
growth inhibition [13, 15]: -2%
growth inhibition [13, 16]: 18%
growth inhibition ([13]; at 50.0 µM): 84.4% (active)
growth inhibition ([14]; at 1.2 µM): 1%
growth inhibition ([14]; at 3.7 µM): 26%
growth inhibition ([14]; at 11.0 µM): 77% (active)
growth inhibition ([14]; at 33.0 µM): 90% (active)
growth inhibition ([14]; at 100.0 µM): 87% (active)
